Screening data from PubChem.
Rows were chosen to be rich in hits. Some 1.3% of all compounds tested hit in one or more screens of this group.
GC-B act = GC-B (human) receptor activation | activation, % at 10 µM | P20594 | HEK293-GC-B cells, CNP EC30, cGMP TR-FRET; 0% at EC30 CNP, 100% saturating CNP | 370,000 tested, 0.11% active;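 active means activation at 10 µM reaching about 35% in either raw or pattern-adjusted values, limit read from the data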
Target sequence (P20594 whole entry, looked up): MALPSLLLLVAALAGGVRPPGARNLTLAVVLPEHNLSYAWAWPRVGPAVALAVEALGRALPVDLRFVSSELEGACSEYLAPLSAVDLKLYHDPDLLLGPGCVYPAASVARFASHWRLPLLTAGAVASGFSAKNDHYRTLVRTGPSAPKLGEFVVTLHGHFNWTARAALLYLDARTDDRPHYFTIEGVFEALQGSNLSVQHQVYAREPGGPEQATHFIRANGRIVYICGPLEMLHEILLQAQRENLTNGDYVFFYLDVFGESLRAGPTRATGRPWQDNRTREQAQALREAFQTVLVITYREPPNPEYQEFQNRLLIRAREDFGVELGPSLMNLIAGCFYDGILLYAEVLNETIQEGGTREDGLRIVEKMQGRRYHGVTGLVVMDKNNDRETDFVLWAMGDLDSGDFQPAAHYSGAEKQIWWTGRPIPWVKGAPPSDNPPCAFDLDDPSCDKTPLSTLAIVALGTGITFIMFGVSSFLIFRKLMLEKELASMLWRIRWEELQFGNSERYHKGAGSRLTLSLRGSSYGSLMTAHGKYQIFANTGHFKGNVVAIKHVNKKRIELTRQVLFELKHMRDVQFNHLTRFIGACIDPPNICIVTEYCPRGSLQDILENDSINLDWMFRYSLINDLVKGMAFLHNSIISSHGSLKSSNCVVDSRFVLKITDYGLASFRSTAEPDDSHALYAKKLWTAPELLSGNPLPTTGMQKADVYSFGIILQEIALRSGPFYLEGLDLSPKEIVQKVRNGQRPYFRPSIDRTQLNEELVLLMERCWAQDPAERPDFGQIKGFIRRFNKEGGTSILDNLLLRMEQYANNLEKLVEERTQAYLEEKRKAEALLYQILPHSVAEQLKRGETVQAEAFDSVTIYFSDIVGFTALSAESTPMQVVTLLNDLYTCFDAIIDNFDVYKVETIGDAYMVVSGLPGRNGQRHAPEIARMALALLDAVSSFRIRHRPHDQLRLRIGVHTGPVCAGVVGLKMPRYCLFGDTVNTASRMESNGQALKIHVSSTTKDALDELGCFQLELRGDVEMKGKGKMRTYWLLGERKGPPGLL
HIF act = HIF pathway transcriptional activation. U2OS HRE-luciferase reporter, luminescence; normalized: DMSO 0%, desferrioxamine 100%. activation, % at 7.5 µM (by protocol). 300,000 tested, 0.32% active. AID 1910;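 active means mean activation of at least 10% of the iron chelator positive control signal, with at least half of replicates also reaching 10%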
GC-A act = GC-A (human) enzyme activation | activation, % at 10 µM | P16066 | 370,000 tested, 0.14% active | HEK293 GC-A cells, cGMP TR-FRET, EC30 ANP; 0% at EC30 ANP, 100% saturating ANP; in the data active means activation above about 40%
KLK7 zymogen act = activates the human kallikrein-7 zymogen. P49862. 370,000 tested, 0.9% active. activation, % at 7 µM. purified proKLK7, EDANS-DABCYL substrate fluorescence; 100% is mature enzyme control, 0% vehicle;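 active means activation above the mean of all tested compounds plus 3 SD, computed per campaign excluding outliers beyond control limits, cut at about 13% in these data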
Starred values were filed as active, the others as inactive; . = not tested or not shown.

SMILES | GC-B act | HIF act | GC-A act | KLK7 zymogen act
C=C(C)Cc1c(C)c(C#N)c2nc3ccccc3n2c1NCCCN(C)C | 3.7 | 1.1 | -6.8 | 5.5
COc1ccccc1CCC(=O)Nc1ccc2c(c1)c(=O)n(C)n2Cc1ccc(F)cc1 | 6.8 | . | -1.9 | 2.7
Cn1c(=O)c2c(nc(NCC3CCCO3)n2Cc2cccc(Br)c2)n(C)c1=O (stereo not given) | 37.7* | -0.2 | 32.1 | 0.4
COc1ccc(CCNC(=O)c2ccc3c(c2)ncn3C2CCCCC2)cc1 | -6.9 | . | 0.6 | 0.8
CN1CCN(c2nc(-c3ccccc3)c3cc(Cl)ccc3n2)CC1 | -18.4 | -1.0 | -21.1 | -1.4
Oc1cccc(/C=N/NC(=S)Nc2cccnc2)c1O | 0.2 | 14.1* | -5.3 | -6.9
COc1ccccc1/C=C/CN1CCC(n2nccc2NC(=O)CCc2ccccc2)CC1 | -9.1 | -0.8 | -14.2 | -0.3
O=C(N/N=C\c1c(O)ccc2ccccc12)c1ccc(O)cc1 | -3.8 | 34.0* | -13.2 | -1.1
Cc1cc(=O)oc2cc3c(cc12)OCCO3 | 0.1 | 0.0 | -2.4 | 7.6
Cc1cccc(C2NC(=O)c3ccccc3N2)c1 (stereo not given) | -1.6 | . | 1.7 | 0.2
COc1ccc2nc(-c3ccc(N)cc3)[nH]c2c1 | -9.2 | -2.3 | -4.0 | 2.9
CCN(C(=O)COC(=O)c1cc(-c2cccs2)nc2ccccc12)C1CCS(=O)(=O)C1 (stereo not given) | -5.7 | 0.1 | 2.6 | -64.9
CCN(CC)CCNC(=O)c1cc2c(-c3ccc(Cl)cc3)nn(C)c2s1 | -30.8 | . | -11.9 | 16.6*
CCCC1CCC2(CCC(=O)N2CCC#N)CC1 (stereo not given) | -8.2 | . | -0.3 | 0.2
CCN(Cc1cn(Cc2ccccc2)nn1)S(=O)(=O)c1ccc(N2CCCC2)cc1Br | 1.5 | . | -0.4 | 0.6
COc1ccc2c(c1)CCN(C(=O)CCl)C2C1C(=O)CCCC1=O (stereo not given) | 2.4 | -0.3 | -0.6 | -0.1
Cc1cccc(C)c1Nc1c(-c2ccccn2)nc2ccccn12 | -3.1 | 28.5* | -4.6 | -0.5
CNC(=O)c1ccc(-c2sc3nc(N4CCOCC4)c4c(c3c2N)CC(C)(C)OC4)o1 | 14.3 | -20.9 | 26.3 | -14.6
N#Cc1ccc(CCc2ccccc2)[nH]c1=O | -4.5 | . | 4.0 | 2.2
COc1ccc2c(CC(=O)O)cc(=O)oc2c1 | -2.3 | 0.2 | -1.5 | -1.3
CCOC(=O)c1c(C)oc2c1c(CN1CCN(CCO)CC1)c(O)c1ccccc12 | -0.9 | . | 20.6 | 3.6
CC(=O)Nc1sc(-c2ccccc2)nc1-c1ccccc1 | -3.8 | 204.8* | 0.1 | 0.7
Oc1ccc(C2C=C(c3ccc(F)cc3)Nc3ncnn32)cc1 (stereo not given) | -11.4 | 0.2 | -4.7 | 26.5*
C[C@H]1[C@@H](OC(=O)NCc2cccc(Cl)c2)CC[C@@]23CCCN2C(=O)CCC[C@@H]13 | -9.0 | . | -6.5 | .
Cc1ccc2c(c1)C1CS(=O)(=O)N(CC(C)C)CN1C2 (stereo not given) | 1.2 | . | 2.1 | 0.0
SMILES | GC-B act | HIF act | GC-A act | KLK7 zymogen act
COc1ccc(NC(=S)NCc2cccnc2)cc1 | 3.7 | 584.9* | 1.6 | 0.6
CCC(Sc1nc(C)cc(=O)[nH]1)C(=O)Nc1sc2c(c1C#N)CCCC2 (stereo not given) | -3.6 | 22.5* | -6.6 | -0.2
COc1ccc2nc(C)cc(SCC(=O)N/N=C/c3ccccc3)c2c1 | -4.2 | -0.3 | 1.1 | -0.1
O=C(CCCCCCC(=O)Nc1ccccc1)NO | -0.8 | 190.4* | 2.0 | 0.4
O=[N+]([O-])c1ncccc1OCCOc1ccc(Cl)cc1Cl | 1.2 | . | 47.4* | .
O=C(CC1SC(N2CCCC2)=NC1=O)Nc1ccc(C(=O)Nc2ncccc2O)cc1 (stereo not given) | 2.4 | 20.4* | -0.1 | 1.2
COc1ccc(Nc2c3c(c(C#N)c4nc5ccccc5n24)CCC3)cc1 | 28.0 | 0.2 | 41.0* | 0.9
Cc1ccc(S(=O)(=O)NN2C(=O)c3ccccc3NC2c2cccc(O)c2)cc1 (stereo not given) | -2.8 | -0.5 | -1.3 | 5.0
